Laboratory results reported in the supplement of paper PMC10933113.
A number with no mark means an inactive call.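 Rule for the calls: active = curve rank above 3; inactive = curve rank 0.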

tested on: KeratinoSens (HaCaT ARE-luciferase) cells; assay: Nrf2/ARE luciferase activation call in qHTS KeratinoSens assay (1 = active, 0 = inactive)

Compound	Nrf2/ARE luciferase activation call
CCCCCCn1cc[n+](C)c1.O=S(=O)([N-]S(=O)(=O)C(F)(F)F)C(F)(F)F	not active ARE inducer (skin sensitizer alert)
O=C(O)/C=C\C(=O)O.c1ccc2nc(N3CCNCC3)ccc2c1	not active ARE inducer (skin sensitizer alert)
CCCCCCCCCCCCCCCCCC(=O)[O-].OCC[NH+](CCO)CCO	active ARE inducer (skin sensitizer alert)
O=C(O)/C=C/C(=O)O.O=C(O)/C=C/C(=O)O.c1ccc(CN2CCNCC2)cc1	not active ARE inducer (skin sensitizer alert)
CCCCCCCCCCCCOS(=O)(=O)O.OCCN(CCO)CCO	not active ARE inducer (skin sensitizer alert)
CCN(CC)CCc1c[nH]c2ccccc12.CCN(CC)CCc1c[nH]c2ccccc12.O=C(O)/C=C/C(=O)O	not active ARE inducer (skin sensitizer alert)
